High-throughput results: PubChem BioAssay, several laboratories
Rows were chosen to be rich in hits. Some 5.1% of all compounds tested hit in one or more screens of this group.
CRFBP-R2 agonist: CRF-BP/CRF-R2 complex agonism. HEK293 CRF-R2/CRF-BP, calcium dye fluorescence (FLIPR); percent of saturating CRF peptide response. activation, % at 13.2 µM. actives 0.46% (n = 350,000);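 active = activation of at least 50%, plus an integration ratio under a set limit after plate pattern correction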
CRFBP-R2 block: antagonists of CRF-binding protein/CRF-R2 receptor complex. AID 588475. actives 0.59% (n = 350,000). inhibition, % at 11.8 µM. HEK293 CRF-R2/CRF-BP, CRF-induced calcium fluorescence;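 active = inhibition of the ligand-induced calcium signal above about 50% at the single tested concentration, limit read from the data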
GRIN3A LBD mod: modulators (binders) of human NR3A ligand-binding domain | NR3A LBD differential scanning fluorimetry, Tm shift; 0% = protein alone, 100% = glycine-bound protein | Tm shift relative to glycine control, % at 25 µM | actives 2.5% (n = 340,000) | AID 1259313;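 active = melting temperature shift of at least 10% of the positive control shift, at one fixed dose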
TMEM16A inh: mouse TMEM16A channel inhibition, primary screen | normalized B-score (activity score, 25-100; higher = stronger inhibition) at 10 µM | HEK293 TMEM16A/YFP iodide influx fluorescence, ionomycin | actives 1.2% (n = 310,000) | Q8BHY3;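 active = ratio plate-corrected score three or more library SD toward inhibition, starting fluorescence score within five deviations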;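 also: score derived from kinetic fluorescence span divided by baseline fluorescence per well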
MPTP inh: inhibitors of mitochondrial permeability transition pore; isolated mouse mitochondria, Ca2+ swelling absorbance, 30 min; inhibition, % at 10 µM; actives 1.4% (n = 360,000); AID 602449;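 active = inhibition of 50% or more, scaled per plate between neutral and stimulator controls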
ANO1 activ: activators or potentiators of mouse TMEM16A chloride channel. HEK293 TMEM16A/YFP-H148Q/I152L, iodide quench fluorescence; stronger effect = lower value. B-score at 10 µM. actives 0.3% (n = 340,000). AID 623877;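 active = fluorescence-ratio B-score plate-corrected deviation score at least 3 library SD below zero, with starting fluorescence score within 5 deviations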;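 also: channel opened by trigger with iodide after compound preincubation; score built on the fluorescence ratio of max minus min over baseline; more negative score means more quench and so TMEM16A activation or potentiation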
Numbers stand for hits; . = inactive; / = no result given; ! = not confirmed by another sample.

SMILES	CRFBP-R2 agonist	CRFBP-R2 block	GRIN3A LBD mod	TMEM16A inh	MPTP inh	ANO1 activ
Nc1nc(-c2ccccc2)nc2sc3c(c12)CCCC3	.	.	14	.	.	.
O=C(NCc1ccco1)Nc1cccc([N+](=O)[O-])c1	.	.	18.7	/	.	.
C=CCCC(=O)N1C[C@H]2CON(C)[C@H]2C[C@H]1c1cccc(Br)c1	.	.	.	/	.	/
O=C(Cc1ccccc1F)Nc1nc(-c2ccc(F)cc2)cs1	.	.	.	25	.	.
CC(C)CN(C(=O)COC(=O)c1ccc(Br)cc1)c1c(N)n(Cc2ccccc2)c(=O)[nH]c1=O	.	.	.	.	.	.
O=C(Nc1cccc(NC(=O)c2ccc(-c3ccc(Br)cc3)o2)c1)c1ccco1	.	.	31	.	.	.
CC(C)c1ccc(NC2CCCN(C(=O)CN3C(=O)CSC3=O)C2)cc1 (stereo not drawn)	.	.	.	.	.	.
Cc1cc([N+](=O)[O-])nn1CC(=O)Nc1sc2c(c1C(N)=O)CCCC2	.	.	.	.	.	.
COc1ccc(NS(=O)(=O)c2ccc(S(=O)(=O)N3CCOCC3)cc2)cc1	.	.	.	.	.	.
CCc1cc2c(N3CCN(c4ccccc4)CC3)ncnc2s1	.	.	.	25	.	.
CC(C)(C)c1ccc(OCC(=O)N2CCCCCC2)c(Br)c1	.	.	.	.	.	.
Cc1nc(Nc2ccccc2)sc1C(=O)Nc1ccccc1	.	.	38	.	.	.
CCOC(=O)c1[nH]c2ccc(OC)cc2c1NC(=S)N1CCN(c2cccc(Cl)c2)CC1	.	.	13.3	.	.	.
Cn1cc(C(=O)Nc2ccc(Cl)cc2)c(C(F)(F)F)n1	.	.	.	.	.	.
CN1/C(=C\C=C(/C#N)C(=O)Nc2ccc(Cl)cc2)C(C)(C)c2ccccc21	140.7	.	.	.	.	.
COC(=O)C[C@H]1C[C@@H]2c3cc(NC(=O)CN(C)C)ccc3O[C@@H]2[C@H](CO)O1	.	.	/	/	.	/
CCc1c(C(=O)NNC(=S)Nc2ccc(S(=O)(=O)Nc3ncccn3)cc2)csc1C	.	.	.	.	.	.
CCc1ccc(NC(=O)C(C)OC(=O)c2ccc(NS(=O)(=O)c3ccc(C)c([N+](=O)[O-])c3)cc2)cc1 (stereo not drawn)	.	.	13	.	.	.
Clc1ccc(-c2c[nH]c3ccccc23)nn1	.	.	18	.	.	.
O=C(CCCc1c[nH]c2ccccc12)Nc1ccc(S(=O)(=O)Nc2ncccn2)cc1	.	.	.	.	.	.
O=S(=O)(c1ccc2[nH]c3c(c2c1)CCCC3)N1CCCCC1	.	.	.	.	.	.
O=C(N/N=C/c1ccc(O)c(Br)c1)c1cc2c(ccc3ccccc32)o1	.	.	35.3	.	.	.
CCCCCn1c(NC(=O)c2ccco2)c(S(=O)(=O)c2ccc(C)cc2)c2nc3ccccc3nc21	.	.	15	.	.	.
CCN(CC)CCNC(=O)c1ccc(Cl)c(S(=O)(=O)Nc2ccc(Cl)cc2)c1	.	.	21.5!	.	.	.
Cc1cc(Cl)ccc1NC(=S)NCc1ccc(F)cc1	.	.	.	.	.	.
SMILES	CRFBP-R2 agonist	CRFBP-R2 block	GRIN3A LBD mod	TMEM16A inh	MPTP inh	ANO1 activ
O=C1/C(=C\c2ccc(O)c(O)c2)C(c2ccccc2)=NN1c1ccccc1	.	.	12	/	.	.
CN(C)c1ccc(CNc2ccc3c(c2)ncn3C)cc1	.	.	.	.	/	/
CCCCC1CCC(C(=O)Nc2ccc(S(=O)(=O)Nc3nccs3)cc2)CC1 (stereo not drawn)	.	.	15.4	.	.	.
O=C(C1CCCN1S(=O)(=O)c1cccc2nsnc12)N1CCCCC1 (stereo not drawn)	.	.	.	25	.	.
COc1ccc(N(Cc2ccccc2)S(=O)(=O)c2cccc(C(=O)NCC3CCCO3)c2)cc1 (stereo not drawn)	.	.	.	/	.	.
O=c1oc(CCCO)cc2ccc(/C=C/c3cccc([N+](=O)[O-])c3)cc12	.	.	.	/	.	.
CCCCOc1ccc(C(=O)NCC(=O)NNC(=O)C2COc3ccccc3O2)cc1 (stereo not drawn)	.	.	.	/	.	.
Cc1cc(C)c(N2C(=O)C3C4CC(=O)C(c5ccccc54)C3C2=O)c(C)c1 (stereo not drawn)	.	.	.	.	.	.
Cc1ccc(NS(=O)(=O)c2cc(NC(=O)c3ccc4c(c3)NC(=O)CS4)ccc2Cl)c(C)c1	.	.	16	.	.	.
